Measured values reported in PubChem BioAssay (NCATS).
Records with an inconclusive call do not appear. Calls of active or inactive are those of the source. Unless noted, the call rests on the fitted dose curve.

Tests used:
[1] = Primary qHTS for inhibitors of SARS-S pseudo-typed particle cell entry (AID 1479145); conditions: outcome: dose series up to 57.1 µM unless noted; further: nearly all actives have a fitted effect of over 45% in size; on activity change, negative = inhibition: series mostly up to about 57 µM; on the % scale 0 is the no-effect control and ±100 the full control effect
[2] = Primary qHTS for Huh7 cytotoxicity: counterscreen for inhibitors of MERS-S pseudotyped particle cell entry (AID 1479147); conditions: outcome: dose series up to 57.1 µM unless noted
[3] = Primary qHTS for inhibitors of MERS-S pseudo-typed particle cell entry (AID 1479149); conditions: outcome: dose series up to 57.1 µM unless noted; further: nearly all actives have a fitted effect of over 60% in size; on activity change, negative = inhibition: series mostly up to about 57 µM; on the % scale 0 is the no-effect control and ±100 the full control effect
[4] = Primary qHTS for Vero E6 cytotoxicity: counterscreen for inhibitors of SARS-S pseudo-typed particle cell entry (AID 1479150)
[5] = target: Calcium and integrin-binding protein 1 (Homo sapiens) (UniProt Q99828); test: Primary qHTS for Identification of Calcium Integrin Binding Protein 1 (CIB1) Competitor (AID 1508620; active means well fitted curve in the direction sought with a large enough effect; an effect the other way counts as inactive or inconclusive;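 further: GST tagged CIB1 binding a fluorescein labelled alphaIIb integrin peptide tracer; top concentration of the series differs between compounds; on the % scale 0 is the no-effect control and ±100 the full control effect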)
Sequence of Calcium and integrin-binding protein 1 (Homo sapiens) (Q99828 whole entry, looked up): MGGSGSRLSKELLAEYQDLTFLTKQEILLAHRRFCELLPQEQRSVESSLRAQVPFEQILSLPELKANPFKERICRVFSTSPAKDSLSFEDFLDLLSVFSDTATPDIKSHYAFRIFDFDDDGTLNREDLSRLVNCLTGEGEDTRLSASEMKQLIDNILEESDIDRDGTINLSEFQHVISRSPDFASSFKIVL
Summary of the method: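 Fluorescence polarization competition: CIB1-GST (1 uM final) preincubated with compound 15 min at room temperature, then FITC-labeled alphaIIb peptide (100 nM final) added for another 15 min. Polarization read at Ex 480/Em 540.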

[6] = Confirmatory qHTS for VERO E6 Cytotoxicity Assay: Counterscreen for SARS-CoV-2 CPE Assay (AID 1508605); further: series mostly up to about 20 µM; on the % scale 0 is the no-effect control and ±100 the full control effect; nearly all actives have a fitted effect of over 60% in size
[7] = Confirmatory qHTS for activators (rescue) of SARS-CoV-2 Cytopathic Effect (CPE) (AID 1508606); further: 0% is about no effect; nearly all actives have a fitted effect of over 70% in size
[8] = Counterscreen qHTS for small molecule stabilizers of the endoplasmic reticulum resident proteome: GLuc-NoTag assay (AID 1508627; active means well fitted curve in the direction sought with a large enough effect; an effect the other way counts as inactive or inconclusive;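 further: SH-SY5Y cells given compound then 100 nM thapsigargin to empty ER calcium; series mostly up to about 76 µM; 0% = thapsigargin alone and -100% = DMSO vehicle control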)
Summary of the method: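 SH-SY5Y cells stably expressing constitutively secreted GLuc (no SERCaMP tag) were pre-incubated 5 h, treated with compound for 19 h, then 100 nM thapsigargin for 4 h at 37C; medium GLuc read by coelenterazine luminescence.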

CCCCCCCCCC(=O)O[C@H]1CC[C@H]2[C@@H]3CCC4=CC(=O)CC[C@]4(C)[C@H]3CC[C@]12C
inactive: outcome [1] | outcome [2] | outcome [3] | Potency [4]

O=C(NCNC(=O)NC1C(=O)NC(=O)N1CO)NC1C(=O)NC(=O)N1CO (configuration not stated)
inactive: outcome [1] | outcome [2] | outcome [3] | Potency [4]

CCCCNCC(O)c1ccc(O)cc1 (configuration not stated)
inactive: outcome [1] | outcome [2] | outcome [3] | Potency [4]

CCC1(C)CC(=O)NC(=O)C1
inactive: outcome [1] inactive [at 114 µM] | outcome [2] inactive [at 114 µM] | outcome [3] | Potency [4]

c1ccc2sc(SNC3CCCCC3)nc2c1
inactive: outcome [1] | outcome [2] | outcome [3] inactive [at 114 µM] | Potency [4]

C[C@@H](CO)NC(=O)[C@@H]1C=C2c3cccc4[nH]cc(c34)C[C@H]2N(C)C1
inactive: outcome [1] | outcome [2] | outcome [3] | Potency [4]

CN1[C@H]2CC[C@@H]1[C@@H](C(=O)O)[C@@H](OC(=O)c1ccccc1)C2
inactive: outcome [1] | outcome [2] inactive [at 114 µM] | outcome [3] inactive [at 114 µM] | Potency [4]

O=[N+]([O-])c1cc(I)c(O)c(I)c1
inactive: outcome [1] | outcome [2] | outcome [3] | Potency [4]

O=[N+]([O-])C(Br)(CO)CO
inactive: outcome [1] | outcome [2] | outcome [3] | Potency [4]

C=CC[C@]1(O)CC[C@H]2[C@@H]3CCC4=CCCC[C@@H]4[C@H]3CC[C@@]21C
inactive: outcome [1] inactive [at 114 µM] | outcome [2] inactive [at 114 µM] | outcome [3] | Potency [4]

CC(C)CCC(=O)O[C@H]1CC[C@H]2[C@@H]3CCC4=CC(=O)CC[C@]4(C)[C@H]3CC[C@]12C
inactive: outcome [1] | outcome [2] | outcome [3] | Potency [4]

C[C@@H]([C@H](O)c1ccccc1)N(C)C
inactive: outcome [1] | outcome [2] | outcome [3] | Potency [4]

O=C(OCCN1CCCCC1)C(O)(c1ccccc1)c1ccccc1
inactive: outcome [1] | outcome [2] | outcome [3] | Potency [4]

COc1cc2c(cc1OC)[C@@]13CCN4CC5=CCO[C@H]6CC(=O)N2[C@H]1[C@H]6[C@H]5C[C@H]43
inactive: outcome [1] | outcome [2] | outcome [3] | Potency [4] | Potency [5]

NCC(O)c1cccc(O)c1 (configuration not stated)
inactive: outcome [1] | outcome [2] | outcome [3] | Potency [4]

O=P(O)(O)C(Cl)(Cl)P(=O)(O)O
inactive: activity change, negative = inhibition [1] -10.6% [at 5.34 µM] | outcome [2] inactive [at 5.34 µM] | outcome [3] inactive [at 5.34 µM] | outcome [4] inactive [at 5.34 µM]

CC(C)CCON=O
inactive: outcome [1] | outcome [2] | outcome [3] | Potency [4]

O=[N+]([O-])c1ccccc1
inactive: outcome [1] | outcome [2] | outcome [3] | Potency [4]

CCNC1(c2cccs2)CCCCC1=O (configuration not stated)
inactive: outcome [1] | outcome [2] | outcome [3] | Potency [4]

CC(N)Cc1ccc(O)cc1 (configuration not stated)
inactive: outcome [1] | outcome [2] | outcome [3] | Potency [4]

CC[N+](C)(CC)CCOC(=O)C(O)(c1ccccc1)c1ccccc1
inactive: outcome [1] | outcome [2] | outcome [3] | Potency [4]

C[N+]1(C)CCCCC1COC(=O)C(O)(c1ccccc1)c1ccccc1 (configuration not stated)
inactive: outcome [1] | outcome [2] | outcome [3] | Potency [4]

CCOC(=O)c1ccccc1C(=O)OCC
inactive: outcome [1] | outcome [2] | outcome [3] | Potency [4]

CC(=O)O[C@H]1CC[C@H]2[C@@H]3CCC4=CC(=O)CCC4=C3C=C[C@]12C
inactive: outcome [1] | outcome [2] | outcome [3] | Potency [4]

CC[C@H](C)[C@H]1O[C@]2(C=C[C@@H]1C)C[C@@H]1C[C@@H](C/C=C(\C)[C@@H](O[C@H]3C[C@H](OC)[C@@H](O[C@H]4C[C@H](OC)[C@@H](O)[C@H](C)O4)[C@H](C)O3)[C@@H](C)/C=C/C=C3\CO[C@@H]4[C@H](O)C(C)=C[C@@H](C(=O)O1)[C@]34O)O2
inactive: outcome [1] | outcome [2] | Potency [4]

O=C(O)C(Cl)(Cl)Cl
inactive: outcome [1] | outcome [2] | outcome [3] | Potency [4]

O=S(=O)(O)c1cc(O)ccc1O
inactive: outcome [1] | outcome [2] | outcome [3] | Potency [4]

CC[C@H]1CN2CC[C@H]1C[C@@H]2[C@@H](O)c1ccnc2ccc(OC)cc12
inactive: outcome [6] | outcome [7]

Cc1cc(C)cc(C(=O)OC2C[C@H]3CC[C@@H](C2)N3C)c1 (some centres not stated)
inactive: outcome [8]

O[C@H]1[C@H]2[C@H](O)CCCN2C[C@H]1O
inactive: outcome [8]
